{"source": "ChEMBL document CHEMBL1961873", "about": "“Compounds: GSK PKIS; Assays: Nanosyn kinase panel” (2012);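 also: reported value is a mean inhibition of Aurora-C from the GSK PKIS screening panel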", "data": [{"molecular_target": "T1, Aurora kinase C (Homo sapiens) (UniProt Q9UQB9)", "T1 sequence (whole entry)": "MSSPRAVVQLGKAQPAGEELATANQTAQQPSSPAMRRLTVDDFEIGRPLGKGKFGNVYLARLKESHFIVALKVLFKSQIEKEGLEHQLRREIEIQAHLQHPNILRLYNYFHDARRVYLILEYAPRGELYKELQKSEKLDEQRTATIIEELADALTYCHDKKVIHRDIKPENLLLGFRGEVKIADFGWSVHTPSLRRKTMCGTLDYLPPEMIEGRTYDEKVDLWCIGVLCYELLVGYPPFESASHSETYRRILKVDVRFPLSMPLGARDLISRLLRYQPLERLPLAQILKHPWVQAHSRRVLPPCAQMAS", "details": "at 1 µM", "units": {"inhibition": "%"}, "values": [{"smiles": "O=C1Nc2ccc(I)cc2C1=Cc1cc(Br)c(O)c(Br)c1", "inhibition": 4.11}, {"smiles": "CCS(=O)(=O)c1ccc(OC)c(Nc2ncc(-c3cccc(-c4ccccc4F)c3)o2)c1", "inhibition": -0.17}, {"smiles": "COc1ccc(-c2ccc3c(NC(=O)C4CC4)n[nH]c3n2)cc1", "inhibition": 8.55}, {"smiles": "CCc1ccc(Oc2nccc(-c3c(-c4ccc(F)cc4)ncn3C3CCNCC3)n2)cc1", "inhibition": 3.88}, {"smiles": "NCc1ccc(-n2c(-c3nonc3N)nc3cnccc32)cc1", "inhibition": 18.8}, {"smiles": "CN1CCN(CCCNc2nc3ccc(Oc4ccc(NC(=O)Nc5cc(C(F)(F)F)ccc5F)cc4)cc3[nH]2)CC1", "inhibition": 23.7}, {"smiles": "NS(=O)(=O)c1ccc(Nc2cc(-c3ccc(O)c(F)c3)n[nH]2)cc1", "inhibition": 22.4}, {"smiles": "NS(=O)(=O)c1ccc(N/N=C2\\C(=O)Nc3ccc(-c4cnco4)cc32)cc1", "inhibition": 11.5}, {"smiles": "CCc1cccc(CC)c1/C=C/c1cncc(C(=O)NC)c1", "inhibition": 11.7}, {"smiles": "FC(F)(F)c1cccc(Nc2nccc(-c3cnn4nc(-c5ccccc5)ccc34)n2)c1", "inhibition": 10.2}, {"smiles": "COc1ccc2cc(-c3c(-c4ccncc4)nc(-c4ccc([S+](C)[O-])cc4C)n3C)ccc2c1", "note": "(centres undefined)", "inhibition": 2.95}, {"smiles": "CCS(=O)(=O)c1ccc(OC)c(Nc2ncc(-c3ccccc3Cl)o2)c1", "inhibition": -2.79}, {"smiles": "C[C@@H](Oc1cc(-n2cnc3ccc(OCC4CCN(C)CC4)cc32)sc1C(N)=O)c1ccccc1Cl", "inhibition": 3}, {"smiles": "C[C@@H](Oc1cc(-n2cnc3ccc(OC4CCN(C)CC4)cc32)sc1C(N)=O)c1ccccc1Cl", "inhibition": -1.29}, {"smiles": "CCN(CC)Cc1ccc(Nc2nccc(-c3cnn4ncccc34)n2)cc1", "inhibition": 84.6}, {"smiles": "Fc1ccc(-c2ncn(CCCN3CCOCC3)c2-c2ccncc2)cc1", "inhibition": 10.1}, {"smiles": "Fc1ccc(-c2nc3n(c2-c2ccncc2)CCS3)cc1", "inhibition": 13.6}, {"smiles": "Fc1ccc(-c2ncn(C3CCNCC3)c2-c2ccnc(Oc3ccc4c(c3)OCO4)n2)cc1", "inhibition": 11.4}, {"smiles": "Fc1ccc(-c2c(-c3ccncc3)nc3n2CCS3)cc1", "inhibition": -8.58}, {"smiles": "O=C(Nc1n[nH]c2nc(-c3ccc(O)cc3)c(Br)cc12)C1CC1", "inhibition": 8.73}, {"smiles": "CN(C)CCOc1ccc(-c2cc(-c3ccc4c(c3)CCC4=NO)c(-c3ccncc3)o2)cc1", "inhibition": 7.21}, {"smiles": "COc1ccc(C2=C(N3CCc4ccccc43)C(=O)NC2=O)cc1", "inhibition": -3.65}, {"smiles": "CN(c1ccc(NC(=O)Nc2c(Cl)cccc2Cl)cc1)c1ccnc(Nc2cccc(CS(C)(=O)=O)c2)n1", "inhibition": 104}, {"smiles": "Cc1ccc(C(=O)NC2CCC2)cc1-c1ccc(C(=O)NCC2CC2)cc1", "inhibition": 7.37}, {"smiles": "COc1cccc(-n2cnc3c(N/N=C/c4ccncc4)ncnc32)c1", "inhibition": -1.49}, {"smiles": "Cc1ccc(C(=O)NC(C)C)cc1-c1ccc(C(=O)NCC2CC2)cc1", "inhibition": 1.27}, {"smiles": "NC(=O)Cc1ccccc1Oc1nccc(-c2c(-c3ccc(F)cc3)ncn2C2CCNCC2)n1", "inhibition": 8.16}, {"smiles": "O=C1Nc2ccccc2/C1=C/Nc1ccc(-n2cncn2)cc1", "inhibition": 44.8}, {"smiles": "c1ccc(Oc2ccc(Nc3ncc(-c4ccccc4)o3)cc2)cc1", "inhibition": -1.26}, {"smiles": "COc1cc2ncn(-c3cc(OCc4ccccc4C(F)(F)F)c(C(C)=O)s3)c2cc1OC", "inhibition": 11.9}, {"smiles": "COc1ccc2ncn(-c3cc(O[C@H](C)c4ccccc4Cl)c(C(N)=O)s3)c2c1", "inhibition": 1.77}, {"smiles": "CCc1nccc2c1nc(-c1nonc1N)n2CC", "inhibition": 5.21}, {"smiles": "CN(C)c1ccc2c(c1)/C(=C/Nc1ccc(S(N)(=O)=O)cc1)C(=O)N2", "inhibition": 48}, {"smiles": "COc1cc2ncn(-c3cc(OCc4cccs4)c(C(N)=O)s3)c2cc1OC", "inhibition": 10.1}]}]}
